We go through seven compounds from PubChem BioAssay (EPA / NIEHS).

Usually AC50 stands for the concentration at which the activity in the assay is half-maximal.

Results filed as inconclusive are left out. Activity calls are given as the source filed them. Rule for the calls: active = hit-call score of the fitted dose curve at least 0.9, where 1 is the maximum; inconclusive = response in the unintended direction; inactive = score below 0.9.

human Peripheral-type Benzodiazepine Receptor (PBR), TSPO (gene 706), sequence (P30536 whole entry, looked up): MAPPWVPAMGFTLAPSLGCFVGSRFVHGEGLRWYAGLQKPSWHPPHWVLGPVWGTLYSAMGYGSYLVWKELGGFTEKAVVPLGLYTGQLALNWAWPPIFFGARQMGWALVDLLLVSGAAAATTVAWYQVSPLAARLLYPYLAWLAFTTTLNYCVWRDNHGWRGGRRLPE

For this assay, the target named is human Peripheral-type Benzodiazepine Receptor (PBR), TSPO (gene 706) (UniProt P30536). The assay can be described thus: NVS_MP_hPBR: NovaScreen (NVS) Membrane Protein Assay for human Peripheral-type Benzodiazepine Receptor (PBR) (AID 2283331).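 Note: hits reduce radioligand binding relative to DMSO baseline.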 The gist of the method:
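Cell-free binding to human colonic membrane preparations measured by filter-based scintillation counting after 1 h. Compounds first run at 25 uM in duplicate, then concentration series for actives; signal loss against DMSO baseline.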
In the case of `CCC(CC)Nc1c([N+](=O)[O-])cc(C)c(C)c1[N+](=O)[O-]`, the compound was classed as inactive.

As for `CCc1cccc(C)c1N(C(=O)CCl)C(C)COC` (configuration not stated), the AC50 is 9.23 µM (active).

For the compound `CCOC(=O)CC(SP(=O)(OC)OC)C(=O)OCC` (configuration not stated), the call was inactive.

Take `CCOP(=S)(Oc1cnc(C(C)(C)C)nc1)OC(C)C` (configuration not stated): the outcome was inactive.

`C#CC(C)(C)NC(=O)c1cc(Cl)cc(Cl)c1`: the AC50 is 1.47 µM (active).

Regarding `CCCCSP(=O)(SCCCC)SCCCC`, the AC50 is 17.9 µM (active).

With `CC(COc1ccc(Oc2ccccc2)cc1)Oc1ccccn1` (configuration not stated), the compound was called inactive.
